Laboratory results taken from ChEMBL document CHEMBL3988442, “University of Dundee, Small-Polar-MMV Screening Library” (2021).
Hit rate of the full screen: of about 48,000 compounds, about 13,000 (27%) showed an effect of 50% or more. The list shows a part of the results.

Test system: Wolbachia pipientis
Assay: Anti-Wolbachia Cell-Based Screen
Assay type: functional
Set-up: scale not given: in the data most compounds retested in dose-response had high values
Settings: 5 µM

SMILES	Percent Effect [%]
CCS(=O)(=O)N1CC[C@@H]2[C@@H](CCC(=O)N2CCc2ccccc2)C1	-12.22
CN(C)c1ccc(CCCNC(=O)NCC(O)c2ccsc2)cc1 (stereo not given)	3.16
CC(CO)Nc1ccc(-c2nc(Cc3ccc(F)cc3)no2)cn1 (stereo not given)	-69.59
O=C(NCCc1cccnc1)N1CCCC1c1ccsc1 (stereo not given)	4.878
Cc1c(C(=O)NC2(C#N)CCSC2)cnn1-c1ccccc1Cl (stereo not given)	-17.58
CC(C)CN1CC[C@@H]2[C@@H]1CCN2C(=O)N1CCCC1.O=C(O)C(F)(F)F	-1.369
CC(=O)N1CCCN(C(=O)NCc2ccccn2)CC1	-1.258
CCCOCCn1ncc(N2CCCC2)cc1=O	0.2704
O=C(O)C(F)(F)F.O=C([C@H]1C[C@H]2OCC[C@H]2N(Cc2ccoc2)C1)N1CCCO1	7.487
CC(C)N1CCC(Cc2cc(-c3cccc(C(=O)O)c3)ncn2)CC1	121.9
CSc1nsc(NC(=O)c2cc(C3CC3)nn2C)n1	105.4
CN(C)c1ccc(C(O)CNS(=O)(=O)C2CC2)cc1 (stereo not given)	-7.172
Cc1nc(C)c(S(=O)(=O)NC(=O)c2ccoc2)s1	99
O=C(Nc1ccccc1)[C@H]1O[C@H](CCN2CCCCC2)CC[C@@H]1O	-9.518
CCN(CCn1cccn1)Cc1nc(-c2ccc(C)o2)oc1C	17.65
COc1ccsc1C(=O)Nc1cc(Cl)c(=O)n(C)c1	-0.9546
Cl.O[C@@H]1CN(Cc2ccc(F)c(F)c2)CC[C@H]1NCc1ccccn1	84.03
CC(=O)N1C[C@H]2CN(CC3CC3)C(=O)[C@H]2C1	-8.606
CC(C)N1CCOCC2(CCN(c3cnccn3)CC2)C1.O=C(O)C(F)(F)F	-21.42
O=C(O)c1ccc2c(c1)C1(CCCCC1)CN2C(=O)c1cccc(F)c1	-4.529
CCC(C)C(=O)NS(=O)(=O)c1ccc(C#N)cc1C(F)(F)F (stereo not given)	121.4
COCCN1CCC(CNC(=O)C2(C#N)CCCCC2)CC1	-10.25
COc1ccc(CN2C[C@@H]3CN(CCO)C[C@@H]3C2=O)cc1	-4.847
O[C@H]1[C@H](n2cc(CN3CCCC3)nn2)c2ccccc2C12CCNCC2	-10.15
COCCO[C@H]1CCN(c2ccc(C)nn2)[C@H]1Cc1cccnc1.O=C(O)C(F)(F)F.O=C(O)C(F)(F)F	97.63

SMILES	Percent Effect [%]
CC(=O)c1cccc(NC(=O)NCCc2nnc[nH]2)c1	-18
Cc1nc(C2CCCN(C(=O)c3scnc3C)C2)no1 (stereo not given)	-0.5479
Cc1cc(NCCNc2ccc(C#N)cn2)nc(C)n1	-1.6
OCCCN1CCOC(c2ccc(F)cc2)C1 (stereo not given)	108.3
COCCN1CCc2cc(C(=O)NCC3CC3)c(NC(C)C)nc2CC1.O=C(O)C(F)(F)F.O=C(O)C(F)(F)F	-15.94
c1ccc(CC2(CNCc3ncc[nH]3)CCC2)cc1	-10.87
Cc1nc2cc(F)ccc2cc1C(=O)N1CCN(CC(C)O)CC1 (stereo not given)	-9.577
CC(C)[C@H]1COC(=O)N1CC(=O)N(C)CCCn1cccn1	-1.545
CSC1(CNC(=O)c2ccn(-c3ccccc3F)n2)CCOCC1	-3.806
CC(C)NC(=O)CNC(=O)C12CCC(=O)N1c1cc(Cl)ccc1S2 (stereo not given)	-9.931
COC1CN(C(=O)COC(C)=O)CCC(=O)N(C)c2ccccc21 (stereo not given)	92.83
Cc1noc(CN(C)c2nc(-c3ccco3)nc3c2CCN(C)CC3)n1	89.77
CCCc1cc(C(=O)N(CC)Cc2ccncc2)[nH]n1	-8.767
CN(C)S(=O)(=O)N1CC(c2nc(-c3ccsc3)no2)C1	-5.352
Cc1cc(NC(C)C(=O)NCC(F)(F)F)nc(-c2ccncc2)n1 (stereo not given)	14.05
CCOC(=O)N1CC2(CCNCC2)c2cc(Cl)ccc21.Cl	107.5
Cc1nc(CN2CCCn3cnc(COCC4CC4)c3C2)cs1.O=C(O)C(F)(F)F	-1.787
COc1ccc(N(Cc2ccco2)C(=O)C2CCOC2)cc1F (stereo not given)	-6.319
COc1c(C2CCCN2C(=O)c2ccnc(N(C)C)c2)c(C)nn1C (stereo not given)	3.661
CCN1CCCC(CN2CCn3nc(CNC(=O)N(C)C)cc3C2)C1 (stereo not given)	11.32
c1cn(Cc2nnc(C3CCN(C4CCOCC4)CC3)n2C2CC2)cn1	2.986
Cc1ccc(NC(=O)N(CCO)CCO)c(OCc2ccccc2)c1	-35.37
COc1ccccc1OCC(=O)NS(=O)(=O)c1ccc(Cl)s1	123.5
COCCN1CC2(CCCN(C(=O)NCc3ccccc3)C2)CCC1=O (stereo not given)	-41.75
Cc1cc(C(=O)N2CCOC(c3nc(C)n[nH]3)C2)[nH]n1 (stereo not given)	-1.43

SMILES	Percent Effect [%]
NC(=O)C1CCN(C(=O)NCc2ccc(-c3ccn[nH]3)cc2)CC1	110.5
CN(C)CCN1CCOCC2(CCCN(C(=O)c3ccccn3)C2)C1.O=C(O)C(F)(F)F.O=C(O)C(F)(F)F (stereo not given)	-9.412
COc1ccc(-n2cnnc2SCC(C)(C)O)cn1	-5.422
Cc1cc(C)n(CC2CCCN2CCC(=O)Nc2cc(C)on2)n1 (stereo not given)	109.3
CC(=O)Nc1nc(CN2CCn3c(nnc3C(C)C)C2)cs1	134.2
CC(C)N(Cc1ccc(C#N)cc1)C(=O)Nc1ccccn1	7.153
CC(c1ccccc1F)N(C(=O)CSCC(N)=O)C1CC1 (stereo not given)	-1.119
CS(=O)(=O)N1Cc2nccn2CC(CN2CCCC2)C1 (stereo not given)	-0.3251
CN(C)C(=O)[C@H]1C[C@@H]2CN(S(=O)(=O)c3ccccc3)C[C@H]1O2	1.569
CCC(C)Oc1ccccc1CN1Cc2ncccc2C1=O (stereo not given)	3.69
OC1(c2cn(CC3CCN(C4CCSC4)CC3)nn2)CCCC1 (stereo not given)	-24.22
CNCC(=O)N1CCCC(c2cccc(Nc3nc(C)cc(C)n3)n2)C1 (stereo not given)	-17.94
CCN(CC)C(=O)c1cc(C2(C)CCN(C(C)=O)CC2)nc(C)n1	112.9
Cc1nc(NC(=O)CCc2c(C)nc3cc(O)nn3c2C)sc1C	101.2
O=C(c1cccc(S(=O)(=O)NCCCc2ccco2)c1)N1CCOCC1	28.12
Cc1nc(C(=O)N2CCCC(c3cccc(-n4ccnc4)n3)C2)co1 (stereo not given)	-10.62
COCCNCc1cc2c(C)cc(C)cc2n2c(=O)n(C)nc12	88.13
Cc1nc(O)c2nnn(C[C@H]3CCCN3C(=O)c3ccccc3F)c2n1	81.62
CN(C)C(=O)N1CCN(C(=O)CCc2ccccc2)[C@H]2CS(=O)(=O)C[C@H]21	-4.375
Cc1nccc(-c2cccc(NCC(=O)N3CCCCCCC3)c2)n1	4.13
COCc1nnc(C(=O)N2CC(N3CCCCC3)C2)o1	110.5
CCN1CCC(CNC(=O)C2(c3cccc(C)c3)CC2)C1 (stereo not given)	-3.143
CC(C)CN1C(=O)CC[C@H]2CN(C(=O)c3ncc[nH]3)CC[C@H]21	5.326
CCCc1n[nH]c(C2CN(CCNC3CCCCC3)CCO2)n1 (stereo not given)	8.814
c1cnc2c(c1)nc1n2[C@@H](CNCc2nccs2)COC1	-1.802

SMILES	Percent Effect [%]
COCCNc1ncc(-c2cccc(F)c2)c(-c2nccn2C)n1	111.1
NC(=O)CN1C(=O)CO[C@H]2CN(Cc3ccc(F)c(F)c3)C[C@H]21	0.7627
Cc1nc(-c2ccncc2)nc(N(C)CCc2ccncc2)c1C	0.9394
Cc1cc(C2CCCN2c2ncc(C(N)=O)cc2Cl)no1 (stereo not given)	-5.991
O=C(C1CCOC1)N1C[C@H]2CN(Cc3cccnc3)C(=O)[C@H]2C1.O=C(O)C(F)(F)F (stereo not given in full)	101.2
CC(C)n1cc(CN(C)C[C@@H]2CCCN3CCCC[C@H]23)cn1	12.76
CC(C)(C)OC(=O)NC1(c2noc(-c3ccoc3)n2)CCC1	-12.02
O=C(O)C(F)(F)F.O=C([C@@H]1CC[C@@H]2[C@@H](CCN2CCOCc2ccccc2)O1)N1CCCC1	-30.56
CCn1ncc2c1CN(C(=O)c1ccc3c(c1)OCO3)CC2COC (stereo not given)	10.24
COCC(=O)NCc1cc(=O)n2c(n1)CN(Cc1nccs1)CCC2	109.1
Cc1cc(NC(=O)CNC(C)(C)c2ccc3c(c2)OCCO3)no1	-9.405
Cc1cc(C(=O)N2CCCC3(CCCN3Cc3cccnc3)C2)[nH]n1 (stereo not given)	0.008691
COCCn1ccnc1C1CCN(C(=O)C(O)c2ccc(F)cc2)CC1 (stereo not given)	-18.13
NCCC(=O)N1CCC2(CC1)CN(C(=O)Cc1cccc(Cl)c1)CCO2	105.1
CC(Cn1cncn1)NC(=O)NCC(C)(C)Cc1ccccc1 (stereo not given)	-14.88
CS(=O)(=O)N1CC(c2ccnc(Nc3ccccn3)n2)C1	102.3
O=C(CCNc1ncccn1)NCc1cccc(OC(F)F)c1	-10.33
Cc1cccc(CSc2ncc(Br)c(C(=O)O)n2)c1	160.3
CC(C)c1nc(C(=O)N2CCc3ccccc3C2C(=O)O)cs1 (stereo not given)	-0.5058
CCC(CC)n1nc(C)cc1NC(=O)CC1CCOCC1	0.9076
Cc1cc(C)n(CC(=O)NC2CCCCNC2=O)n1 (stereo not given)	-5.953
Cc1cc(CN2CC[C@H]3[C@H]2CCN3CC(=O)N(C)C)oc1C.O=C(O)C(F)(F)F.O=C(O)C(F)(F)F	-40.85
CN(C)CC1CN(Cc2ccc3c(c2)OCO3)Cc2nccn2C1.O=C(O)C(F)(F)F.O=C(O)C(F)(F)F (stereo not given)	4.386
CSc1nc2ncc3c(=O)n(CCN4CCCCC4)ccc3n2n1	124.9
CN(C)CC1CN(CC(=O)N2CCc3ccccc32)CCO1 (stereo not given)	-2.513
